Results filed as inconclusive are left out. Calls of active or inactive are those of the source. Unless noted, the call rests on the fitted dose curve; in most records, active means well fitted curve in the direction sought with a large enough effect; inconclusive means small, poorly fitted or top-dose-only effect, or another doubt; inactive means no such curve, though single readings can be large; an effect the other way counts as inactive or inconclusive.
What was measured:
[1] = Validation of Assay for Modulators of Lamin A Splicing (AID 1459; active means well fitted curve in the direction sought with a large enough effect in the signal ratio; the % refers to the signal ratio;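 further: cells exposed to compound for two days before reading; 0% is about no effect; ratio rise marks activators and ratio drop marks inhibitors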)
How it was run: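 Dual-reporter HeLa S3 line (lamin A-EGFP minigene, DsRed2) treated with compounds 48 hrs, 0.5% DMSO final. Endpoint: EGFP/DsRed2 total intensity ratio from laser-scanning microplate cytometry.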

[2] = qHTS Assay for Lipid Storage Modulators (AID 1519; calls by dose curve; on activity change, negative = inhibition: on the % scale 0 is the no-effect control and ±100 the full control effect); conditions: Drosophila S3 cells, BODIPY lipid droplet/cell ratio, laser cytometry, cells loaded with oleic acid
How it was run: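 Cells seeded at 5,000 per well were treated with compounds over a concentration series and loaded with oleic acid (400 uM, as added). Lipid droplet fluorescence (488 nm excitation, 500-530 nm channel) was read by laser-scanning cytometry and normalized to 20 uM Triacsin C.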

[3] = target: DNA repair nuclease/redox regulator APEX1 (Homo sapiens) (UniProt P27695); experiment: qHTS Validation Assay for Inhibitors of the Human Apurinic/apyrimidinic Endonuclease 1 (APE1) (AID 1705; further: potency means the concentration at half of the fitted maximal effect;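 on activity change, negative = inhibition: TAMRA fluorescence gain over two minutes as APE1 cuts a quenched THF abasic duplex; on the % scale 0 is the no-effect control and ±100 the full control effect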)
DNA repair nuclease/redox regulator APEX1 (Homo sapiens), sequence (P27695 whole entry, looked up): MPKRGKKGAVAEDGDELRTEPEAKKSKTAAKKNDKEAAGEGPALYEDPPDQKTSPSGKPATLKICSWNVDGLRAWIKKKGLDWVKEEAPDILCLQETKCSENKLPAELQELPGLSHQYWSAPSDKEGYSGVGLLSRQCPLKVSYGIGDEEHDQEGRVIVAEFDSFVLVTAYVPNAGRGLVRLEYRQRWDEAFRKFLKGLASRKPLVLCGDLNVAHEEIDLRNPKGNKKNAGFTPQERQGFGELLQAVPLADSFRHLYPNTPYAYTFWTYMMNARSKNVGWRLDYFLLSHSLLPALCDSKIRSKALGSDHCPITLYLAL
How it was run: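 Substrate: 50 nM final fluorophore/quencher THF-abasic duplex. Enzyme preincubated with compounds 15 min, RT. Progress derived from fluorescence difference, third minus first kinetic read.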

[4] = Counterscreen for APE1 Inhibitors: Fluorescent Dye Displacement Validation Assay (AID 1707);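 further: plate controls were ThO with dsDNA and no compound for no effect and ThO without dsDNA for full effect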
How it was run: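 Endpoint fluorescence read at 480 nm excitation / 540 nm emission; DNA-binding compounds lower signal by displacing 250 nM Thiazole Orange from 50 nM dsDNA containing a tetrahydrofuran abasic site, Tris-HCl pH7.5 buffer with NaCl and MgCl2.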

[5] = target: Endonuclease 4 (Escherichia coli (strain K12)) (UniProt P0A6C1); experiment: Counterscreen for APE1 Inhibitors: qHTS Validation Assay for Inhibitors of Endonuclease IV (AID 1708); further: on the % scale 0 is the no-effect control and ±100 the full control effect
How it was run: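 Read-out: fluorescence rise (ex 525/em 598 nm) from incision of a TAMRA/BHQ-2 double-stranded THF abasic-site substrate (50 nM), measured kinetically; third-minus-first read difference gave reaction progress. Enzyme 2 nM.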

[6] = qHTS for differential inhibitors of proliferation of Plasmodium falciparum line Dd2 (AID 1882); conditions: Potency: Plasmodium falciparum Dd2 proliferation inhibition;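 further: compound exposure of 72 h on infected erythrocytes; plate controls were DMSO vehicle for no effect and 0.29 µM artemisinin for full effect; nearly all actives have a fitted effect of over 65% in size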
How it was run: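 RBC culture, 0.3% parasitemia / 2.5% Hct final; cpd added by pin tool in DMSO; 72 h, 37 C, 5% CO2; lysis buffer + SYBR Green I, o/n RT dark; FI 485/535; norm. to artemisinin 0.29 uM and DMSO.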

[7] = target: Ferritin light chain (Equus caballus) (UniProt P02791); experiment: qHTS Validation Assay for Identification of Novel General Anesthetics (AID 2323); further: on the % scale 0 is the no-effect control and ±100 the full control effect
Ferritin light chain (Equus caballus), sequence (P02791 2-175 limits assumed): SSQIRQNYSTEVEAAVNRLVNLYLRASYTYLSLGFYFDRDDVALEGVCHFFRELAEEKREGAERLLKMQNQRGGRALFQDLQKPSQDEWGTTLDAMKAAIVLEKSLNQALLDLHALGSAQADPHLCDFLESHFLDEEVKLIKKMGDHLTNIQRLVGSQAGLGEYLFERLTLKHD
How it was run: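 Normalized fluorescence response, scaled between free 1-AMA and 1-AMA/apoferritin complex, fitted to a four-parameter Hill equation for concentration-effect values. Binding mix: 10 uM horse-spleen apoferritin, 50% saturated 1-AMA in PBS; read 380/535 nm after 10 min.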

[8] = target: ATP-dependent DNA helicase Q1 (Homo sapiens) (UniProt P46063); experiment: qHTS Validation Assay for Inhibitors of RecQ-Like Dna Helicase 1 (RECQ1) (AID 2353);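 further: plate controls were DMSO vehicle for no effect and enzyme-free control for full effect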
ATP-dependent DNA helicase Q1 (Homo sapiens), sequence (P46063 whole entry, looked up): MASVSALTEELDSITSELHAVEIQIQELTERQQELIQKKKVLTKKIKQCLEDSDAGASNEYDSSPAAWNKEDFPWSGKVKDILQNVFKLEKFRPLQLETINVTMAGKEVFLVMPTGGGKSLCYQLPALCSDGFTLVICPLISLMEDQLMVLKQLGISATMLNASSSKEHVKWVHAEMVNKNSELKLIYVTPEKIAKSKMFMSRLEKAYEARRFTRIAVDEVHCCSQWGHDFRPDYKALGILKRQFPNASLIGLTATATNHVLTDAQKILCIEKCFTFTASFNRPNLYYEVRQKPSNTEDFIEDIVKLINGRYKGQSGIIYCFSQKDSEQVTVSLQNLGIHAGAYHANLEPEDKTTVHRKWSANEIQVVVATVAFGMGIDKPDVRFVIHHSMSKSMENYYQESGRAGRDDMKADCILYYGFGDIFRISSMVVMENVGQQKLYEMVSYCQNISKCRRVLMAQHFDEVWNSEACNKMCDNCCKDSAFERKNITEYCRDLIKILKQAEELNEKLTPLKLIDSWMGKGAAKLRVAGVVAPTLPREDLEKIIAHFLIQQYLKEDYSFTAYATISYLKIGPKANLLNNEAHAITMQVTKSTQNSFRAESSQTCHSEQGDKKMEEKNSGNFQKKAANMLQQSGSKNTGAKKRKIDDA
How it was run: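 RECQ1T1 50 nM; forked duplex (20 bp + 30-nt ss tails) 200 nM, ATP 2 mM final; pH 8.0, 2 mM MgCl2, 2.5 ug/ml poly(dI-dC); 15 min compound preincubation; discontinuous kinetic read over 2 h at RT.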

[9] = Validation screen for small molecules that induce DNA re-replication in MCF 10A normal breast cells (AID 463097); further: 0% is about no effect; nearly all actives have a fitted effect of over 60% in size
How it was run: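 Following 48 hr compound incubation (37 C, 5% CO2), MCF 10A cells receive Hoechst for 40 min at 37 C. Nuclei are then scanned (excitation 405 nm, emission 500-530 nm) for total fluorescence intensity.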

[10] = Quantitative high throughput screen for delayed death inhibitors of the malarial parasite plastid, 96 hour incubation (AID 488745); further: on the % scale 0 is the no-effect control and ±100 the full control effect; nearly all actives have a fitted effect of over 70% in size
How it was run: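 Two-generation (96 h) exposure of luciferase-reporter P. falciparum in erythrocytes, 2% hematocrit, 0.1% parasitemia final, 37 C, 5% CO2, RPMI 1640 with 0.5% Albumax. Growth inhibition scored by reduced luminescence.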

[11] = Quantitative high throughput screen for delayed death inhibitors of the malarial parasite plastid, 48 hour incubation (AID 488752); further: on the % scale 0 is the no-effect control and ±100 the full control effect; nearly all actives have a fitted effect of over 65% in size
How it was run: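 Cultures: infected erythrocytes at final 2% hematocrit and 0.1% parasitemia in Albumax-supplemented RPMI. Parasites express integrated firefly luciferase. Incubation with compound lasts 48 h before luminescent detection of remaining reporter activity.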

[12] = target: M-phase phosphoprotein 8 (Homo sapiens) (UniProt Q99549); experiment: qHTS Validation Assay for Inhibitors for MPP8 Chromodomain Interactions with Methylated Histone Tails (AID 488949); further: nearly all actives have a fitted effect of over 55% in size; further: potency means the concentration at half of the fitted maximal effect
M-phase phosphoprotein 8 (Homo sapiens), sequence (Q99549 whole entry, looked up): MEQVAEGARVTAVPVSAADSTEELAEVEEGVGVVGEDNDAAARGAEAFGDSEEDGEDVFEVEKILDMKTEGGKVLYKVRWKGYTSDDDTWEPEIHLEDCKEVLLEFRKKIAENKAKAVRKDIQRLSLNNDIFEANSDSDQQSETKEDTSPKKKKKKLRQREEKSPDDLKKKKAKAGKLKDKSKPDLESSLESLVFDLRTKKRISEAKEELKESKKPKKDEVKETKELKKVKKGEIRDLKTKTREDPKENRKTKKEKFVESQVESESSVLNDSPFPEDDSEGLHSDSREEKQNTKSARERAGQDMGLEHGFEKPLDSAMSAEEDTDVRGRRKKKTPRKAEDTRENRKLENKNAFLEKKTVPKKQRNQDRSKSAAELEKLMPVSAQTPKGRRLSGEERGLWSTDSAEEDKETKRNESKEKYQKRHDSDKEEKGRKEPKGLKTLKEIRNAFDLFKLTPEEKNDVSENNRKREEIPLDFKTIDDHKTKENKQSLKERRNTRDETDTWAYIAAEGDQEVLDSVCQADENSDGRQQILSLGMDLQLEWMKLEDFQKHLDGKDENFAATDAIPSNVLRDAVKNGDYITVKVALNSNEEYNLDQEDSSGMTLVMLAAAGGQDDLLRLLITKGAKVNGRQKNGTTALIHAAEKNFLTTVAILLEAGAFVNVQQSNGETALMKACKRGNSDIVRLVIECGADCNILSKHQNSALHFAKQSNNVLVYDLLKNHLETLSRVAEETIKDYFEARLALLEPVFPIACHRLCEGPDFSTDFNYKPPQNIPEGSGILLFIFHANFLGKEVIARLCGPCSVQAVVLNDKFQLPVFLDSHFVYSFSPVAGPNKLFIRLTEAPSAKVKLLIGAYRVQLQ
How it was run: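 Chemiluminescent proximity assay: histidine-tag capture via nickel acceptor beads, biotin peptide via streptavidin donor beads. Protein and peptide each at 50 nM, pH 7.4, with 30 min incubations at room temperature for complex formation, compound exposure and bead binding.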

[13] = target: Thyrotropin receptor (Homo sapiens) (UniProt P16473); experiment: qHTS Assay for Antagonists of the Thyroid Stimulating Hormone Receptor (AID 488980); further: 0% is about no effect
Thyrotropin receptor (Homo sapiens), sequence (P16473 whole entry, looked up): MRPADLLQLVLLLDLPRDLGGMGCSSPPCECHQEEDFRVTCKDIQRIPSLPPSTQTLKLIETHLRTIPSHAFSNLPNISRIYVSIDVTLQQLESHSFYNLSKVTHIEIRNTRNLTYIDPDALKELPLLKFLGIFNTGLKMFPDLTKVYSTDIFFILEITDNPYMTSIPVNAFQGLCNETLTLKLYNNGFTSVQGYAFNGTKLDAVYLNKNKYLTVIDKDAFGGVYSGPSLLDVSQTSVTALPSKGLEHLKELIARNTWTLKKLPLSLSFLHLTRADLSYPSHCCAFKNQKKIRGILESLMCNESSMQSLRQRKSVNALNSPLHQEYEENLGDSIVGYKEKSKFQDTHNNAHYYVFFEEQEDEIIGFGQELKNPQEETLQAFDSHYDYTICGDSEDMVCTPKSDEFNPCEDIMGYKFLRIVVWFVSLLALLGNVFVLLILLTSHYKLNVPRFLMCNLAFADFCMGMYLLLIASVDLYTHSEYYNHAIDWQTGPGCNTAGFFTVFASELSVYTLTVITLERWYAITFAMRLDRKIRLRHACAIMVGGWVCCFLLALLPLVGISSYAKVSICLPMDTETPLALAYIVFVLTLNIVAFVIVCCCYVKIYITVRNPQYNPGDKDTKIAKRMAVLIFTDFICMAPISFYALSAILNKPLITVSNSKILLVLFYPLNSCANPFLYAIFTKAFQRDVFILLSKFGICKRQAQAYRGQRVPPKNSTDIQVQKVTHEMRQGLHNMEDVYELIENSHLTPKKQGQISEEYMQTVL
How it was run: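 Inhibition of TSH-stimulated cAMP accumulation was quantified by homogeneous time-resolved FRET in TSHR-transfected HEK293 cells. Agonist: TSH, 4 nM final (EC80).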

[14] = target: Thyrotropin-releasing hormone receptor (Homo sapiens) (UniProt P34981); experiment: qHTS for Small Molecule Agonists and Allosteric Enhancers of Human TRH Receptor: Validation Screen for Agonists (AID 493127;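 active means calcium activation more than 3 SD above the typical response in the agonist read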;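 further: intracellular calcium rise by fluo-8 fluorescence before TRH EC20 addition; 0% is about no effect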); conditions: TRH receptor agonist cell assay; at 2 µM; stronger effect = higher value
Thyrotropin-releasing hormone receptor (Homo sapiens), sequence (P34981 whole entry, looked up): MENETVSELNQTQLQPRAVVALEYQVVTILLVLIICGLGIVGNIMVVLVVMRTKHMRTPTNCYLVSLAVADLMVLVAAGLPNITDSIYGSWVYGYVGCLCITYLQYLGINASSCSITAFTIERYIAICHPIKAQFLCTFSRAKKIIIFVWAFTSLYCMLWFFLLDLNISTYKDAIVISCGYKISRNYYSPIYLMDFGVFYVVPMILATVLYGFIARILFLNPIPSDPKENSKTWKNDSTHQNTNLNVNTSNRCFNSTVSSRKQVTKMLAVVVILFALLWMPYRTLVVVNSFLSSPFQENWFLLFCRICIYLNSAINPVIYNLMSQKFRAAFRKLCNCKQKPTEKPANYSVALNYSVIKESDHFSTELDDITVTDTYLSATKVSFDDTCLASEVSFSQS
How it was run: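 Kinetic fluorescence assay of agonist-induced calcium release: overnight-plated TRHR cells, room-temperature fluo-8 loading, baseline then compound addition with per-second reads.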

[15] = target: Galactokinase (Homo sapiens) (UniProt P51570); experiment: qHTS Validation Assay for Inhibitors of Human Galactokinase (GALK) (AID 493189); further: 0% is about no effect
Galactokinase (Homo sapiens), sequence (P51570 whole entry, looked up): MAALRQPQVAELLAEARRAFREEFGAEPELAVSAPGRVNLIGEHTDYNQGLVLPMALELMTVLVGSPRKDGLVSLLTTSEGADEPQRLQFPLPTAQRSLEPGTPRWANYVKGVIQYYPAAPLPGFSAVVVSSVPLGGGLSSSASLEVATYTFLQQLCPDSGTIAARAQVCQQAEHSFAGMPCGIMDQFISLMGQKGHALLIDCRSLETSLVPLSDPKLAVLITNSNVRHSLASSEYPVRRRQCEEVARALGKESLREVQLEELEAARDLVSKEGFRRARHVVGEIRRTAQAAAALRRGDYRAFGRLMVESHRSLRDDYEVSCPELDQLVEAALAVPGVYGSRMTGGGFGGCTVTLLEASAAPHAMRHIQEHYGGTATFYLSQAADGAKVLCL
How it was run: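 Enzyme activity is inferred from ATP consumption: human GALK phosphorylates galactose (100 uM) using 35 uM ATP for 1 h at room temperature, and luciferase-based Kinase-Glo Plus reports unconsumed ATP.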

[16] = target: Voltage-gated inwardly rectifying potassium channel KCNH2 (Homo sapiens) (UniProt Q12809); experiment: qHTS Assay for Small Molecule Inhibitors of the Human hERG Channel Activity (AID 588834);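 further: top concentration of the series differs between compounds; on the % scale 0 is the no-effect control and ±100 the full control effect; lower thallium flux fluorescence means stronger hERG block; nearly all actives have a fitted effect of over 50% in size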
Voltage-gated inwardly rectifying potassium channel KCNH2 (Homo sapiens), sequence (Q12809 whole entry, looked up): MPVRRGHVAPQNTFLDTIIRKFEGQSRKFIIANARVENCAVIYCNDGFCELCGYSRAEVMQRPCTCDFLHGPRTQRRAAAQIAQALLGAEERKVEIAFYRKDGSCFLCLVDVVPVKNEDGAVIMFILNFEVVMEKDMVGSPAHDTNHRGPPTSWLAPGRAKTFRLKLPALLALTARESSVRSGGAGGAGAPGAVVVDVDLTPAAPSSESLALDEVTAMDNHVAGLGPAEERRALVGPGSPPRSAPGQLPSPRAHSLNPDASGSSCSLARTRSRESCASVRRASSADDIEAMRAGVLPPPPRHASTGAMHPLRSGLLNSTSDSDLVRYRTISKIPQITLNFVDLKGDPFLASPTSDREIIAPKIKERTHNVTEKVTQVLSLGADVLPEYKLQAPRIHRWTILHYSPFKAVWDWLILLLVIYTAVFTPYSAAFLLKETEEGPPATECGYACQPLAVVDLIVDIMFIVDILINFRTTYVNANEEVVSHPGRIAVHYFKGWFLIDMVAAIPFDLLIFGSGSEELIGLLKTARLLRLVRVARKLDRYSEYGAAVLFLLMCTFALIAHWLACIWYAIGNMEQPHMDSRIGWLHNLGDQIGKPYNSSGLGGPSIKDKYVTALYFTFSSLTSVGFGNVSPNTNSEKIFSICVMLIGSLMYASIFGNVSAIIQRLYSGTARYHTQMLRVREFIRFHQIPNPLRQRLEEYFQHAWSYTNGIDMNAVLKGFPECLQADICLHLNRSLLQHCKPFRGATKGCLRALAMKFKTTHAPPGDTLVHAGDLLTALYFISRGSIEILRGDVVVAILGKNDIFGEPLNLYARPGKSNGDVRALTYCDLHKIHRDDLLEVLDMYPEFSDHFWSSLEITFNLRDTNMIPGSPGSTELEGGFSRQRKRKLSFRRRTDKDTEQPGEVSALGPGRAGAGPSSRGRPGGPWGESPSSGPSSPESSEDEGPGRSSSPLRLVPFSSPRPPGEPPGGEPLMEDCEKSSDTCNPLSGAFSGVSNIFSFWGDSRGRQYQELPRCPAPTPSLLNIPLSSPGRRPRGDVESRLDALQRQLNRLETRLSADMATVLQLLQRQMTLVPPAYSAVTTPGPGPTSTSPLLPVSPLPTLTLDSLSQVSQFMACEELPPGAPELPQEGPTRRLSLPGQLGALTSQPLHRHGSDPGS
How it was run: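 Homogeneous FluxOR thallium flux assay using hERG-expressing U2OS cells (BacMam). Compound treatment about 10 minutes preceded stimulation; reduced fluorescence taken as channel block.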

[17] = qHTS for differential inhibitors of proliferation of Plasmodium falciparum line 3D7 (AID 1876);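 further: parasite growth measured after three days of culture; 0% = vehicle wells and -100% = reference inhibitor wells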
[18] = qHTS for differential inhibitors of proliferation of Plasmodium falciparum line D10 (AID 1877);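 further: parasites grown with compound for 72 h before DNA staining; plate controls were vehicle wells for no effect and reference inhibitor wells for full effect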
[19] = qHTS for differential inhibitors of proliferation of Plasmodium falciparum line HB3 (AID 1886); conditions: Potency: Plasmodium falciparum HB3 proliferation inhibition;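 further: parasites grown with compound for 72 h before SYBR Green readout; plate controls were vehicle for no effect and reference inhibitor for full effect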
[20] = target: Transient receptor potential cation channel subfamily V member 1 (Homo sapiens) (UniProt Q8NER1); experiment: HTS Assay for Compounds that Act as Enhancers of the Vanilloid Receptor 1 (AID 488979); further: 0% is about no effect
How it was run: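 TRPV1 cells loaded with Fluo-8 calcium dye; compound added and Ca2+ signal (ex 480/em 520 nm) followed 3 min, then capsaicin at EC20 added and read 2 more min to detect enhancement.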

[21] = measured here: cell count channel max response
[22] = measured here: lipid channel max response

CNC(=O)[C@H]1O[C@@H](n2cnc3c(NCc4cccc(I)c4)ncnc32)[C@H](O)[C@H]1O
56.8%: max response [2, 22]
inactive: outcome [1] | activity change, negative = inhibition ([2]; at 57.5 µM (top of the series)) 1.11% | Potency [3] | Potency [4] | outcome [5] | Potency [6] | outcome [7] | Potency [8] | outcome [9] | Potency [10] | Potency [11] | Potency [12] | outcome [13] | activation [14] 1.38% | outcome [15] | Potency [16]
54.7%: max response [2, 21]

N[C@H](Cc1ccc(O)c(O)c1)C(=O)O
active: Potency [3] 10 µM | Potency [12] 17.8 µM
inactive: outcome [1] | Potency [4] | outcome [5] | Potency [17] | Potency [18] | Potency [6] | Potency [19] | outcome [7] | Potency [8] | outcome [9] | Potency [10] | Potency [11] | outcome [20] | outcome [13] | activation [14] 0.688% | outcome [15] | Potency [16]

CC(=O)O[C@H]1C[C@@H]2CCC3C(CC[C@@]4(C)[C@H]3C[C@H]([N+]3(C)CCCCC3)[C@@H]4OC(C)=O)[C@@]2(C)C[C@@H]1[N+]1(C)CCCCC1 (stereo partly specified)
-31.8%: max response [2, 21]
inactive: outcome [1] | activity change, negative = inhibition ([2]; at 57.5 µM (top of the series)) 0.655% | Potency [3] | Potency [4] | outcome [5] | Potency [6] | Potency [19] | outcome [7] | Potency [8] | outcome [9] | Potency [11] | Potency [12] | outcome [20] | outcome [13] | activation [14] 0.25% | outcome [15] | Potency [16]
-31.3%: max response [2, 22]

COc1ccc(CCNC[C@@H](O)c2ccc(O)cc2)cc1OC
inactive: outcome [1] | Potency [3] | Potency [4] | outcome [5] | Potency [17] | Potency [18] | Potency [6] | Potency [19] | outcome [7] | Potency [8] | outcome [9] | Potency [10] | Potency [11] | Potency [12] | outcome [20] | outcome [13] | outcome [15]

Nc1nc(SCc2ccc([N+](=O)[O-])cc2)c2ncn([C@@H]3O[C@H](CO)[C@H](O)[C@H]3O)c2n1
-38%: max response [2, 22]
-35.2%: max response [2, 21]
inactive: outcome [1] | activity change, negative = inhibition ([2]; at 57.5 µM (top of the series)) -2% | Potency [3] | Potency [4] | outcome [5] | Potency [18] | Potency [8] | outcome [9] | Potency [10] | Potency [11] | Potency [12] | outcome [20] | outcome [13] | activation [14] 0.75% | outcome [15]

NCCC(=O)NCCc1cnc[nH]1
9.26%: max response [2, 21]
15.5%: max response [2, 22]
inactive: outcome [1] | activity change, negative = inhibition ([2]; at 25.7 µM (top of the series)) 1.3% | Potency [3] | Potency [4] | outcome [5] | Potency [17] | Potency [18] | Potency [6] | Potency [19] | outcome [7] | Potency [8] | outcome [9] | Potency [10] | Potency [11] | Potency [12] | outcome [20] | outcome [13] | activation [14] 1% | outcome [15] | Potency [16]

CCCCCCCCCCCCCCC/C=C/[C@@H](O)[C@H](NC(=O)CCCCCCCCCCCCC)OC (tested in a mixture with another compound)
inactive: outcome [1] | Potency [3] | Potency [4] | outcome [5] | Potency [17] | Potency [18] | Potency [6] | Potency [19] | outcome [7] | Potency [8] | outcome [9] | Potency [10] | Potency [11] | Potency [12] | outcome [20] | outcome [13] | activation [14] 1.19% | outcome [15] | Potency [16]

NCC1OC(O[C@@H]2[C@H](O)[C@@H](OC3C(O)C(N)CC(N)C3OC3OC(CO)C(O)C(O)C3N)O[C@@H]2CO)C(N)C(O)C1O (stereo partly specified)
-4.61%: max response [2, 22]
-5.44%: max response [2, 21]
inactive: outcome [1] | activity change, negative = inhibition ([2]; at 57.5 µM (top of the series)) 1.08% | Potency [3] | Potency [4] | outcome [5] | Potency [17] | Potency [18] | Potency [6] | Potency [19] | outcome [7] | Potency [8] | outcome [9] | Potency [10] | Potency [11] | Potency [12] | outcome [20] | outcome [13] | activation [14] 1.44% | outcome [15] | Potency [16]

CN=C(N)NCCCC(N)C(=O)O (stereo unspecified)
-20%: max response [2, 21]
inactive: outcome [1] | activity change, negative = inhibition ([2]; at 57.5 µM (top of the series)) 0.52% | Potency [3] | Potency [4] | outcome [5] | Potency [17] | Potency [18] | Potency [6] | Potency [19] | outcome [7] | Potency [8] | outcome [9] | Potency [10] | Potency [11] | Potency [12] | outcome [20] | outcome [13] | activation [14] 0.812% | outcome [15]
-19.4%: max response [2, 22]

Cc1ccccc1N1CCN(S(=O)(=O)C[C@]23CCC(CC2NC(=O)[C@@H](N)CCS(C)(=O)=O)C3(C)C)CC1 (stereo partly specified)
-10.9%: max response [2, 22]
-14.5%: max response [2, 21]
inactive: outcome [1] | activity change, negative = inhibition ([2]; at 57.5 µM (top of the series)) 0.353% | Potency [3] | Potency [4] | Potency [17] | Potency [19] | outcome [7] | Potency [8] | outcome [9] | Potency [10] | Potency [11] | outcome [20] | outcome [13] | activation [14] 1% | outcome [15] | Potency [16]

NC(=NCCC[C@H](N)C(=O)O)NO
inactive: outcome [1] | Potency [3] | Potency [4] | outcome [5] | Potency [17] | Potency [18] | Potency [6] | Potency [19] | outcome [7] | Potency [8] | outcome [9] | Potency [10] | Potency [11] | Potency [12] | outcome [20] | outcome [13] | activation [14] 0.812% | outcome [15] | Potency [16]
